# From the supplement of paper PMC10849652
# Targets with a hit are over-represented here; the source holds about 7,900 in all. About 0.6% of all pairs of compound and target were hits. Unmarked numbers belong to inactive results.
# Compound: Cc1cc(Nc2cc(CN3CCOCC3)c3nc(C)c(Cc4ccc(Cl)cc4F)n3n2)n[nH]1 [gandotinib]
# Assay: log2 fold change, soluble protein after heating vs DMSO (PISA); higher = thermal stabilisation; K562 cells, 10 uM, 30 min; active = over 0.2 and 3.5 SD of the protein, either way, in both replicates (recomputed)
# Outline: (§1)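 For each measurement, 10 μM compound was applied for 30 min to K562 cells at 2×10^6 cells/mL. Aliquots were heated for 3 min across 48°C-58°C, pooled, and extracted in PBS with 0.5% NP-40 at 4°C; the supernatant after 21,000xg for 90 min was soluble protein. This was quantified by TMTpro 16plex LC-MS/MS with channel sums equalised, and thermal stability was reported relative to control samples from duplicates, on a log2 fold-change scale.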
# Sequence of UniProt Q15365 (Q15365 whole entry, looked up): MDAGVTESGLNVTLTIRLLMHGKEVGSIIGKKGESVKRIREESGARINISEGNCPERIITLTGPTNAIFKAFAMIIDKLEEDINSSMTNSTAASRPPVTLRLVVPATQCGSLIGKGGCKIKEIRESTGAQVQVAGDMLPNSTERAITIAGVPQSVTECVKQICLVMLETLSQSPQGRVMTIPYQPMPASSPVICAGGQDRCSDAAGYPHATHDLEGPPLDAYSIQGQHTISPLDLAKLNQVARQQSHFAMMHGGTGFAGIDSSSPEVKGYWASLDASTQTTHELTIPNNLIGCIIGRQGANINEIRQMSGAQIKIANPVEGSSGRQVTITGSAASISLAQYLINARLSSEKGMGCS
# Sequence of UniProt P27986 (P27986 whole entry, looked up): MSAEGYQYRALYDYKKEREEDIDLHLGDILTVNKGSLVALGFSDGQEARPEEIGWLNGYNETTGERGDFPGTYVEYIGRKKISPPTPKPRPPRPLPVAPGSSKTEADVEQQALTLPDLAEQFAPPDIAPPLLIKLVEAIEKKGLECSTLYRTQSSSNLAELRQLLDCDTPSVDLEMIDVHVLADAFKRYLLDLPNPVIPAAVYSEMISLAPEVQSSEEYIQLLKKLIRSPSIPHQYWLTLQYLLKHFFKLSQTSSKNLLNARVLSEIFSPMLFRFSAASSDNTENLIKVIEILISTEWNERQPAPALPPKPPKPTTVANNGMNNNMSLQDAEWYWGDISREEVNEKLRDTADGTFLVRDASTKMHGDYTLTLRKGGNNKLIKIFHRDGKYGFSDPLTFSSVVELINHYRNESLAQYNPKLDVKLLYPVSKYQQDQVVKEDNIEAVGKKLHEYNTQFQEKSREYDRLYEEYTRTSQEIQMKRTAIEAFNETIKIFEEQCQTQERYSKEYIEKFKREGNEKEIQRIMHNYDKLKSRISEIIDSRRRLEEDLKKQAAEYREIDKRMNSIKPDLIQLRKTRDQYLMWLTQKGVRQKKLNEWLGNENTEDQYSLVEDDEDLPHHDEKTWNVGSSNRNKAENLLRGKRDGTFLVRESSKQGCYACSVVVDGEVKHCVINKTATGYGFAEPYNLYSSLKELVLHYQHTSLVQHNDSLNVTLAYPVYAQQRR
# Sequence of UniProt P14618 (P14618 whole entry, looked up): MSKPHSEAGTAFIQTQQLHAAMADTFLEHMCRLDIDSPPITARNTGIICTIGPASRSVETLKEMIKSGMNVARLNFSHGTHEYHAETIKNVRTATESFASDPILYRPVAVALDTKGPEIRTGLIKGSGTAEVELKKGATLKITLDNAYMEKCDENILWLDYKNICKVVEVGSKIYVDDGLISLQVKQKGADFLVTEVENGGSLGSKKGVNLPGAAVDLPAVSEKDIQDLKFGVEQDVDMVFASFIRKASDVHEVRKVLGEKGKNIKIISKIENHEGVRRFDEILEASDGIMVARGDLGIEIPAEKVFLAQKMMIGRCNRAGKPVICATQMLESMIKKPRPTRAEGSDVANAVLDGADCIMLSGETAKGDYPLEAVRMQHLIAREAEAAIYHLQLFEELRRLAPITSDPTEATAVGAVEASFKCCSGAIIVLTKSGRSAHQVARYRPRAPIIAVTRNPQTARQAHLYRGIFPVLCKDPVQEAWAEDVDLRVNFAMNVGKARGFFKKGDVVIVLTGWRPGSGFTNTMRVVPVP
# Sequence of UniProt P15735 (P15735 whole entry, looked up): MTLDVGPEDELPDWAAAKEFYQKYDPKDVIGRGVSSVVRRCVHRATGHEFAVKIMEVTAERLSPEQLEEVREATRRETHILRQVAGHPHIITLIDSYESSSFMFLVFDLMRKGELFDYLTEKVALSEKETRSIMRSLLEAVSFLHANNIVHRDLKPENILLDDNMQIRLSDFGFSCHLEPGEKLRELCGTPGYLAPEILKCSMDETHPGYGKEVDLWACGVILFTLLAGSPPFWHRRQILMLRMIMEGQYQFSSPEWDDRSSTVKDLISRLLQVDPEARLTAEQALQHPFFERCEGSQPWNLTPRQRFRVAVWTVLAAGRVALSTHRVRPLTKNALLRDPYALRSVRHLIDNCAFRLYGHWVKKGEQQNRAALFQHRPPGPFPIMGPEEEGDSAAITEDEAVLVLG
# Sequence of UniProt Q15185 (Q15185 whole entry, looked up): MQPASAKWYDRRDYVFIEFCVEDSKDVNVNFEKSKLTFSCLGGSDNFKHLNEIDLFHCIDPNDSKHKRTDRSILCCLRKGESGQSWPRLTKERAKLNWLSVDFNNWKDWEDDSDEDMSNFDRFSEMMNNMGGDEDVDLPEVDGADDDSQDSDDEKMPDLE
# Sequence of UniProt Q9H814 (Q9H814 whole entry, looked up): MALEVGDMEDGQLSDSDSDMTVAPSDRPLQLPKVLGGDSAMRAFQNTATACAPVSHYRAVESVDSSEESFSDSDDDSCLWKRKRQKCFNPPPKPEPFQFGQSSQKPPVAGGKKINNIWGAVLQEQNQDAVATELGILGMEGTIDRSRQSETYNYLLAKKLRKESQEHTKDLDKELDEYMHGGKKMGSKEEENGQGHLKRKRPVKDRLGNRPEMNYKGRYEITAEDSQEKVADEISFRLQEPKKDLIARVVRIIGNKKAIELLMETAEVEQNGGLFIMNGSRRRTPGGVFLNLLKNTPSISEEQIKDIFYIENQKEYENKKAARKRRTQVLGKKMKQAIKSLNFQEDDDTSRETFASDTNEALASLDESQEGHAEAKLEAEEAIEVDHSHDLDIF
# Sequence of UniProt O43741 (O43741 whole entry, looked up): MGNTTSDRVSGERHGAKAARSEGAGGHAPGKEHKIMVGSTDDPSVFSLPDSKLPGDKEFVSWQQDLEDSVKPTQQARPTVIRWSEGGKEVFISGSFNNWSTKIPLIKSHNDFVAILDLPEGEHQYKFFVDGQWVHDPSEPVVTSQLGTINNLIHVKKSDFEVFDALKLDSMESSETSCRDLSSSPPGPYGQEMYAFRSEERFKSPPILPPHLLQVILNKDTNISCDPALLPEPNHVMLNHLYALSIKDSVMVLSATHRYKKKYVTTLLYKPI
# Sequence of UniProt O43242 (O43242 whole entry, looked up): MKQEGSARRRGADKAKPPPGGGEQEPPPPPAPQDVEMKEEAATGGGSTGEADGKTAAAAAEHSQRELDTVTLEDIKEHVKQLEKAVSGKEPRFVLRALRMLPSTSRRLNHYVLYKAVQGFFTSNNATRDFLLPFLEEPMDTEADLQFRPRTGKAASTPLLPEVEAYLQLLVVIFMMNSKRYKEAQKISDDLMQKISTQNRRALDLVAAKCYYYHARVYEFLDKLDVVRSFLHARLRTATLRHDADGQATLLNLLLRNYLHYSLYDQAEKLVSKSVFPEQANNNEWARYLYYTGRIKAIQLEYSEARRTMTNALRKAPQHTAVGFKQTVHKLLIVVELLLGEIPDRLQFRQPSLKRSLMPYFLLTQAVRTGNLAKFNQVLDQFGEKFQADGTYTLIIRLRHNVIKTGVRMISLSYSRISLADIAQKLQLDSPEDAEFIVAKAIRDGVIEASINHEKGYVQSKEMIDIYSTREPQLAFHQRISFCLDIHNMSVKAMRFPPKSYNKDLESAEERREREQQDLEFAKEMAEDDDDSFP
# Sequence of UniProt P43686 (P43686 whole entry, looked up): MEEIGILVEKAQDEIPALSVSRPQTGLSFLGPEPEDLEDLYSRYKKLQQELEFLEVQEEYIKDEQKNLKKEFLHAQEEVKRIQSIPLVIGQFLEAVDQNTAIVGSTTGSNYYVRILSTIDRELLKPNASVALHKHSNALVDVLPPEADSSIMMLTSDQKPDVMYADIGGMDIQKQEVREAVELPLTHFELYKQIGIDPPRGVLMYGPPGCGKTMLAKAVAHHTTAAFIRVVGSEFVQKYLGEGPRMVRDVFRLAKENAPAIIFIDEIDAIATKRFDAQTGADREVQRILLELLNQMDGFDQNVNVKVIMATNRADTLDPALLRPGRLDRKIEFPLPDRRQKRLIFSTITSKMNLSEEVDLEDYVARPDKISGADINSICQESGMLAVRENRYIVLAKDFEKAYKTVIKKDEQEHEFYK
# Sequence of UniProt O15162 (O15162 whole entry, looked up): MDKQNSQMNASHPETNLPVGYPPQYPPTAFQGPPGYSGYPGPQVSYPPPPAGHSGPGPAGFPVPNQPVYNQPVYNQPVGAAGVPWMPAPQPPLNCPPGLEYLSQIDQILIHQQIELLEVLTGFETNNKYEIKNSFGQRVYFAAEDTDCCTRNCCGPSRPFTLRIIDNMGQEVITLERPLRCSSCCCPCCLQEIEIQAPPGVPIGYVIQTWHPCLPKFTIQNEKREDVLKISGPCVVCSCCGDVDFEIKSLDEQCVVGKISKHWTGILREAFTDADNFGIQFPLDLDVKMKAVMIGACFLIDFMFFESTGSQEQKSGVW
# Sequence of UniProt O00233 (O00233 whole entry, looked up): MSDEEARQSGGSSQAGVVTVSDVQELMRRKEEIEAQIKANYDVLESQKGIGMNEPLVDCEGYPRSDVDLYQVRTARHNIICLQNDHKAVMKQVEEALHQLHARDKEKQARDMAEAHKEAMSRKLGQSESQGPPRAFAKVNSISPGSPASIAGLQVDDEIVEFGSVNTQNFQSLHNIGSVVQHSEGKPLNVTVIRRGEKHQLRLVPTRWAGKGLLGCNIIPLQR
# Sequence of UniProt Q9NR22 (Q9NR22 whole entry, looked up): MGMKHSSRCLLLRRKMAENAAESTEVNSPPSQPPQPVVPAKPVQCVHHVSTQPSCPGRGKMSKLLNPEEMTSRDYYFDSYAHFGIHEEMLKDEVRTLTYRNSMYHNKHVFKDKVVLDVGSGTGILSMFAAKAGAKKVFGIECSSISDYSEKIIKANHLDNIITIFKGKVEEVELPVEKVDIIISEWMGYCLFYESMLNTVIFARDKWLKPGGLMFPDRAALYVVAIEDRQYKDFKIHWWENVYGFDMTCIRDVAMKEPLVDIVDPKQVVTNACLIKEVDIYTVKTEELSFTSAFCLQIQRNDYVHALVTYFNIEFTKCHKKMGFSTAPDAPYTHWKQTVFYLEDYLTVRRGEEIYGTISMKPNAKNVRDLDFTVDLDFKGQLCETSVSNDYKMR
# Sequence of UniProt Q6EEV4 (Q6EEV4 whole entry, looked up): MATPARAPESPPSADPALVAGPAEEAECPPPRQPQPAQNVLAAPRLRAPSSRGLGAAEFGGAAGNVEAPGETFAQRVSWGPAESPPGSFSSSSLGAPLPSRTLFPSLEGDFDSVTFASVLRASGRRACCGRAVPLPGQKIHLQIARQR
row,Target,log2 fold change
1,PIK3R1 (UniProt P27986),-0.038
2,PKM isoform 2 (UniProt P14618),0.131
3,PSMC4 (UniProt P43686),-0.011
4,PHAX (UniProt Q9H814),0.035
5,POLR2K (UniProt P53803),-0.011
6,PLSCR1 (UniProt O15162),-0.096
7,PSMD9 (UniProt O00233),-0.018
8,PTGES3 (UniProt Q15185),-0.049
9,PHKG2 (UniProt P15735),-0.017
10,PSMD3 (UniProt O43242),0.028
11,PKN2 (UniProt Q16513),-0.058
12,PRKAB2 (UniProt O43741),-0.484 (active)
13,PLCL1 (UniProt Q15111),-0.14
14,PCBP1 (UniProt Q15365),-0.12
15,PRMT8 (UniProt Q9NR22),-0.047

# Compound: Cc1cc(Nc2cc(N3CCN(C)CC3)nc(Sc3ccc(NC(=O)C4CC4)cc3)n2)n[nH]1 [tozasertib]
# Assay: as above
# Outline: as §1
row,Target,log2 fold change
1,PELP1 (UniProt Q8IZL8),-0.012
2,PDE2A (UniProt O00408),-0.105
3,PSMD1 (UniProt Q99460),0.054
4,POLR2M (UniProt Q6EEV4),-0.039
5,POGLUT1 (UniProt Q8NBL1),0.004
6,PTP4A2 (UniProt Q12974),0.017
7,PRPF40A (UniProt O75400),0.061
8,PIKFYVE (UniProt Q9Y2I7),-0.005
9,PCYT1A (UniProt P49585),0.072
10,PRPF4B (UniProt Q13523),0.062
11,PNPLA2 (UniProt Q96AD5),-0.06
12,PARP1 (UniProt P09874),0.08
13,PDIK1L (UniProt Q8N165),-0.094
14,PTPN23 (UniProt Q9H3S7),0.148
15,PPP1R14A (UniProt Q96A00),-0.017
16,PIK3R1 (UniProt P27986),-0.026

row,Target,log2 fold change
1,PKM isoform 2 (UniProt P14618),0.056
2,PSMC4 (UniProt P43686),0.04
3,PHAX (UniProt Q9H814),0.082
4,POLR2K (UniProt P53803),-0.065
5,PLSCR1 (UniProt O15162),-0.075
6,PSMD9 (UniProt O00233),-0.03
7,PIK3CD (UniProt O00329),0.049
8,PTGES3 (UniProt Q15185),0.063
9,POLR2C (UniProt P19387),0.017
10,PHKG2 (UniProt P15735),-0.134
11,QRICH1 (UniProt Q2TAL8),0.171
12,PSMD3 (UniProt O43242),0.033
13,PRKAB2 (UniProt O43741),0.044
14,PLCL1 (UniProt Q15111),-0.015
15,PCBP1 (UniProt Q15365),0.047
16,PRMT8 (UniProt Q9NR22),-0.024

# Compound: Cc1cc(SCc2sc(-c3ccc(C(F)(F)F)cc3)nc2C)ccc1OCC(=O)O
# Assay: as above
# Outline: as §1
row,Target,log2 fold change
1,PELP1 (UniProt Q8IZL8),0.111
2,PDE2A (UniProt O00408),0.045
3,PSMD1 (UniProt Q99460),0.017
4,POLR2M (UniProt Q6EEV4),-0.061
5,POGLUT1 (UniProt Q8NBL1),0.037
6,PTP4A2 (UniProt Q12974),0.05
7,PNN (UniProt Q9H307),-0.003
8,PRPF40A (UniProt O75400),0.104
9,PIKFYVE (UniProt Q9Y2I7),0.091
10,PCYT1A (UniProt P49585),0.094
11,PRPF4B (UniProt Q13523),0.01
12,PNPLA2 (UniProt Q96AD5),-0.065
13,PARP1 (UniProt P09874),0.165
14,PDIK1L (UniProt Q8N165),0.017
15,PTPN23 (UniProt Q9H3S7),0.13
16,PPP1R14A (UniProt Q96A00),-0.049
17,PIK3R1 (UniProt P27986),0.051

row,Target,log2 fold change
1,PKM isoform 2 (UniProt P14618),0.12
2,PSMC4 (UniProt P43686),0.001
3,PHAX (UniProt Q9H814),-0.062
4,POLR2K (UniProt P53803),0.001
5,PLSCR1 (UniProt O15162),-0.017
6,PSMD9 (UniProt O00233),-0.026
7,PIK3CD (UniProt O00329),-0.11
8,PTGES3 (UniProt Q15185),0.086
9,POLR2C (UniProt P19387),0.113
10,PHKG2 (UniProt P15735),-0.006
11,QRICH1 (UniProt Q2TAL8),0.014
12,PSMD3 (UniProt O43242),0.047
13,PKN2 (UniProt Q16513),0.133
14,PRKAB2 (UniProt O43741),0.051
15,PCBP1 (UniProt Q15365),0.07
16,PRMT8 (UniProt Q9NR22),0.045
